The record followed here is PubChem BioAssay AID2662 (National Center for Advancing Translational Sciences (NCATS), 2010).

Each structure is given as a SMILES string. Among all 290,000 compounds or so, about 110 (0.038%) were called active. About 3% were inconclusive and are not listed. Calls follow the shape of the dose curve; as a rule, active = well fitted inhibition curve with a large enough effect in the polarisation, with a control signal flat (not every such curve was filed as active); inconclusive = small, poorly fitted or top-dose-only effect, or effect the other way, or a change in a side signal; inactive = no such curve, though single readings can be large or run the other way; the % refers to the polarisation. The entries come from a sample that favours actives as a whole. A call without a number means that no potency is given here.
Potency is read from the fitted curve at half-maximal effect.

The target of the assay is Histone-lysine N-methyltransferase 2A (Homo sapiens) (UniProt Q03164). Kind of assay: qHTS Fluorescence Polarization Assay for Inhibitors of MLL CXXC domain - DNA interaction. Conditions: MLL-CXXC / FITC-HOXA9 DNA fluorescence polarization; series mostly up to 115 µM. The source says: NIH Chemical Genomics Center [NCGC] NIH Molecular Libraries Probe Production centers Network [MLPCN] MLPCN Grant: DA027717-01A1 Assay Submitter (PI): John Bushweller NCGC Assay Overview: The MLL (Mixed Lineage Luekemia) gene is involved in chromosomal translocation that results in either acute lymphoid leukemia (ALL) or acute myeloid leukemia (AML). Chromasomal translocation of MLL gene is responsible for the fusion of N-terminal MLL to more than 60 different partner genes in frame. Many of the MLL partner genes contain transcription activation domains or function as transcriptional activators. Despite the heterogeneity of fusion partners, the N-terminus of MLL fusion proteins always consists of the N-terminal menin binding motif and the CXXC domain. The MLL-CXXC domain specifically recognizes unmethylated CpG sequences of the HOX-A gene. Disruption of the MLL-CXXC and HOX-A gene interaction leads to down regulation of HOX-A gene expression and may potentially reverse leukemogenesis. We have miniaturized and optimized an in-vitro assay to screen for inhibitors of the MLL-CXXC domain and HOX-A DNA interaction, which could have utility in MLL fusion leukemias.
Sequence of Histone-lysine N-methyltransferase 2A (Homo sapiens) (Q03164 whole entry, looked up, the tested form may be a part): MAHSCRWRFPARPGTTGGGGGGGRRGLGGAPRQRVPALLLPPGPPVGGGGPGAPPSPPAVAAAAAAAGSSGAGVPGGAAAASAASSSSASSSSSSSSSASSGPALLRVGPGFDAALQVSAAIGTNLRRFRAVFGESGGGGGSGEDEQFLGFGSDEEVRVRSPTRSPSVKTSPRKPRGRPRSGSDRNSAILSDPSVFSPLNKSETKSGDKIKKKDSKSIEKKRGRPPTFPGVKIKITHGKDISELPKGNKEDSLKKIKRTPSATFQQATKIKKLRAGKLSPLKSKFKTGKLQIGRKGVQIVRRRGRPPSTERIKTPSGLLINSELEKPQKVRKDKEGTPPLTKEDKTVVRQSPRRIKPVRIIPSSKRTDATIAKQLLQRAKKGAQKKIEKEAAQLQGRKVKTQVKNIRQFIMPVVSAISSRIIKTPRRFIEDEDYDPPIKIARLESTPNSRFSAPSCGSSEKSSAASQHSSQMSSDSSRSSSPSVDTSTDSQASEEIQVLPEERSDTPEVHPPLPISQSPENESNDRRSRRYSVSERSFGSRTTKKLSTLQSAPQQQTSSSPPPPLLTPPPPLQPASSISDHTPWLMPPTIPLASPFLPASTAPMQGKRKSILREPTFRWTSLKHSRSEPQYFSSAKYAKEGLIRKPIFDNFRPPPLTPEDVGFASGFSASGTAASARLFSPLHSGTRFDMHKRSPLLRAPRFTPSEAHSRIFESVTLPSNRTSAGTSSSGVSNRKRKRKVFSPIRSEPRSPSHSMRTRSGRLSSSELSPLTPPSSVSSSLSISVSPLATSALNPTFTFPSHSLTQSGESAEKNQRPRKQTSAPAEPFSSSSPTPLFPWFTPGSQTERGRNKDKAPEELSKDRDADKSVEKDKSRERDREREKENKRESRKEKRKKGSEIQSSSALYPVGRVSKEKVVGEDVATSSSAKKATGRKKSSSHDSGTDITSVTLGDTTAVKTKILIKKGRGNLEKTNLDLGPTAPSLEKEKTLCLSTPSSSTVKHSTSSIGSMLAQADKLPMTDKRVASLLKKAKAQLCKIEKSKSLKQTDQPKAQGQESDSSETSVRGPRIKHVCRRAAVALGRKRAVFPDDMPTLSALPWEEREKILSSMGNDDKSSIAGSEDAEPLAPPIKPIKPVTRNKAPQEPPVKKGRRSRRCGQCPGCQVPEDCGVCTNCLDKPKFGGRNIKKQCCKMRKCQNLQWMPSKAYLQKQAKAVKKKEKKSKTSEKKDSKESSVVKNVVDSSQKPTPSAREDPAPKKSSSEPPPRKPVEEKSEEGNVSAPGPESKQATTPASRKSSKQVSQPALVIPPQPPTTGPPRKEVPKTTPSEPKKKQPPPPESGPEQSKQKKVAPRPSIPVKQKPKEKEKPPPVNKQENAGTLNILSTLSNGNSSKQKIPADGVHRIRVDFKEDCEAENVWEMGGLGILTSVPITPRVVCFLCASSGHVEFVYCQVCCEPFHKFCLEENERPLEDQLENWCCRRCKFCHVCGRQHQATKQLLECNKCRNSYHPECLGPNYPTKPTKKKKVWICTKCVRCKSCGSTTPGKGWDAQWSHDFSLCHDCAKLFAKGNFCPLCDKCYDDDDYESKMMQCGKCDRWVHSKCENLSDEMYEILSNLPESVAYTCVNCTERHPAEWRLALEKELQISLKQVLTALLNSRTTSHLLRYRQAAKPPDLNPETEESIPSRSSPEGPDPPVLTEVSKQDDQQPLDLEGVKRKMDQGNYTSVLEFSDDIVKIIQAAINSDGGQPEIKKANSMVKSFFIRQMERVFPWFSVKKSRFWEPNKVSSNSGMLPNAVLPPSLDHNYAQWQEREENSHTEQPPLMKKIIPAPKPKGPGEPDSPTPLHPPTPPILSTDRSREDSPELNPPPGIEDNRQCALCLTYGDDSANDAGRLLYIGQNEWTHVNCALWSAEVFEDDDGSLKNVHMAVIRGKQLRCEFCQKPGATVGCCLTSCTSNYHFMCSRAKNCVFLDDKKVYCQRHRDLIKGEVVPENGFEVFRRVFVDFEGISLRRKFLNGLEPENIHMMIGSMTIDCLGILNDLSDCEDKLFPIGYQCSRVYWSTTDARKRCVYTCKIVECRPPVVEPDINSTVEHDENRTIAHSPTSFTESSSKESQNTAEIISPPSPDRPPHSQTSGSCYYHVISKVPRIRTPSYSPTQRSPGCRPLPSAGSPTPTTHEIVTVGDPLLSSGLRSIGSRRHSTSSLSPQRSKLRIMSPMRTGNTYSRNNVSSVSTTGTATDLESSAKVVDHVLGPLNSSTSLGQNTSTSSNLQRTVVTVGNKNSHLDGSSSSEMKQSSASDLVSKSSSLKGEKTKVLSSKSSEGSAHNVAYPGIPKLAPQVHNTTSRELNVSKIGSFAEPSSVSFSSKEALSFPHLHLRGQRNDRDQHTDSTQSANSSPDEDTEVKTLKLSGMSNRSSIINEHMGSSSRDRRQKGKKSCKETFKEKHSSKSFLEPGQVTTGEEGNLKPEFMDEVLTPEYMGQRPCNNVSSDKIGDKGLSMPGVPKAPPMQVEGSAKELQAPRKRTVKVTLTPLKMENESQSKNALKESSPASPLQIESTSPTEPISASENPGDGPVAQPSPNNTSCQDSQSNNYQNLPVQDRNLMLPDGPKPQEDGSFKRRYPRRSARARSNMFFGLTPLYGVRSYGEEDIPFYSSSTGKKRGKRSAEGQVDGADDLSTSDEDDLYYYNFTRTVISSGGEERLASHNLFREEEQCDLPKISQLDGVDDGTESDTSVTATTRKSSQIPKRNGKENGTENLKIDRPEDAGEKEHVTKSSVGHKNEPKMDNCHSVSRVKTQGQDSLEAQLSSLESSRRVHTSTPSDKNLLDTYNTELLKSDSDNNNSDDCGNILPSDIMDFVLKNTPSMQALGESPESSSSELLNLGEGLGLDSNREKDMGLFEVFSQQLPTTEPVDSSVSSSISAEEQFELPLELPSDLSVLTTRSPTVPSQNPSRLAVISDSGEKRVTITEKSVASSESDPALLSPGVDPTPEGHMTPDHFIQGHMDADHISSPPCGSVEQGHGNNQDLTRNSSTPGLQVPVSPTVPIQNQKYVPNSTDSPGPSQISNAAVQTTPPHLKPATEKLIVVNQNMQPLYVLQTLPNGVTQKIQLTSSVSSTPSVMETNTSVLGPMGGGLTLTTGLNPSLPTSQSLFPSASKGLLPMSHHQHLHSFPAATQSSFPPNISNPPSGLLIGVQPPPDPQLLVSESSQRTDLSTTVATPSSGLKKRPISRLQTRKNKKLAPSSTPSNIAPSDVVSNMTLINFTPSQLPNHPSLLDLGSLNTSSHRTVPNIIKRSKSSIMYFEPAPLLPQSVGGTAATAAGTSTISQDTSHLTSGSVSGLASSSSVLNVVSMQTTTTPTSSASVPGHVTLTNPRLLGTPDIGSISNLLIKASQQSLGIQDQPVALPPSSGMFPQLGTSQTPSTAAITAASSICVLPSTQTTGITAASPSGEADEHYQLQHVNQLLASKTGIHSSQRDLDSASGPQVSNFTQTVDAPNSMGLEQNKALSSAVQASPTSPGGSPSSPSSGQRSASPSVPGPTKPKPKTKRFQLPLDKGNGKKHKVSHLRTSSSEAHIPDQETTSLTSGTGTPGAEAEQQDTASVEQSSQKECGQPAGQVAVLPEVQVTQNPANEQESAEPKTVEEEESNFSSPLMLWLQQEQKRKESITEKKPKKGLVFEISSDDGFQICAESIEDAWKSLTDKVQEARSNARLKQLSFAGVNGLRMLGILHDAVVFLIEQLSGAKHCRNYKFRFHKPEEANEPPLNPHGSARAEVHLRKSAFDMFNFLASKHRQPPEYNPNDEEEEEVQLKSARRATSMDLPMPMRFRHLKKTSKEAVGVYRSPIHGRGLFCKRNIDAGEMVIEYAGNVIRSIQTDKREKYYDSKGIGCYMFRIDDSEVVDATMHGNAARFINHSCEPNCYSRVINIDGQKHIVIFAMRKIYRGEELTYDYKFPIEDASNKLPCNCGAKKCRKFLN
The affinity purified MLL-CXXC domain, unlabeled HOX-A9 DNA strand, fluorescein (FLSN) labeled HOX-A9 DNA strand were kindly supplied by the laboratory of Dr. John Bushweller, University of Virginia. All reagents were stored in single use aliquots at -80C. Assay Reagents: Assay buffer: 50 mM TRIS-HCl pH 7.5, 50 mM NaCl, 1 mM DTT. Add 0.05% BSA prior to reaction setup. Assay Procedure: 1.Dispense 1 ul of a 7 uM MLL-CXXC solution prepared in assay buffer into column 1-48. 2.Transfer 23 nl of compounds and unlabeled HOX-A9 per well. 3.Incubate for 5 minutes at ambient. 4.Dispense 1ul of a 50 nM FLSN-HOX-A9 solution prepared in assay buffer into columns 1-48 5.Centrifuge for 30 seconds at 1000 RPM. 6.Incubate for 30 minutes at ambient. 7.Read using the Envision reader fluorescent polarization protocol.
Turning to `NC(=O)c1cc(S(=O)(=O)N2CCCC2)ccc1OCc1ccc(F)cc1`, the Potency result was “inactive”. The value for `CCN(CC)CCCNC(=S)N(CCO)Cc1cc2cc3c(cc2[nH]c1=O)OCO3` was “inactive”. Consider `Cc1cc(C)c(C(=O)CSc2nc(C)cc(=O)[nH]2)c(C)c1`, for which the Potency entry was “inactive”. Under `O=C(c1cccc(Br)c1)N1CCN(C2=NS(=O)(=O)c3ccccc32)CC1` stands “inactive”; under `COc1cc2c(cc1OC)[C@@H](Cc1cc(OC)c(OC)c(OC)c1)[N+](C)(CCCOC(=O)CC/C=C/CCC(=O)OCCC[N+]1(C)CCc3cc(OC)c(OC)cc3[C@H]1Cc1cc(OC)c(OC)c(OC)c1)CC2` (stereo not given in full), “inactive”. The value for `Cc1ccc(OCC(=O)Nc2ccc(C(=O)O)cc2NC(=O)COc2ccc(C)c(C)c2)cc1C` was “inactive”; that for `CC(=O)N(C)c1ccc(NC(=O)Nc2cccc3ccccc23)cc1` was “inactive”; that for `CN1C(=O)CN2CCc3ccccc3C2c2cc(Cl)ccc21` (stereo not given) was “inactive”. The value for `CCCc1cc(C(=O)N2CCCC(CO)(CCCc3ccccc3)C2)n(C)n1` (stereo not given) was “inactive”.

Turning to `COc1ccc(NC(=O)CC2C(=O)NC3CCCCC3N2C(=O)c2ccc(F)cc2)cc1` (stereo not given), the Potency result is “inactive”.

Take `COc1cccc(N(CC(=O)NC2CCCC2)C(=O)Cn2nnc(-c3ccc(C)o3)n2)c1`: the Potency result is “inactive”. As to `Cc1cn([C@H]2CC(F)[C@@H](CO)O2)c(=O)[nH]c1=O` (stereo not given in full), the Potency result was “inactive”. With `CC(C)c1ccc(/C=C2\NC(=O)NC2=O)cc1`, the Potency entry was “inactive”.

Turning to `O=C1NN(c2ccccc2)C(=O)/C1=C/c1ccc(-c2cccc(C(=O)O)c2)o1`, the Potency was 20 µM (active). As for `O=C1C2CCCN2C(=O)N1CCCCN1CCN(c2cccc(C(F)(F)F)c2)CC1` (stereo not given), the Potency result is “inactive”. Regarding `Cc1ccc(CNC(=O)C(=O)c2cn(CC(=O)N3CCCC3)c3ccccc23)cc1`, the Potency result is “inactive”. Under `O=C(NCCCNC(=O)c1ccccc1Cl)c1cnccn1` stands “inactive”; under `COc1cc(C)c(C)cc1S(=O)(=O)N1CCCc2ccccc21`, “inactive”. Take `CN(C(=O)c1ccccc1)c1nccnc1C#N`: the Potency entry was “inactive”. For the molecule `NC(=O)C1CCN(C(=O)/C(=C/c2ccco2)NC(=O)c2ccccc2)CC1`, the Potency result was “inactive”. Under `Cc1csc(NC(=O)CSc2nc(=O)cc(N)n2-c2ccc(F)cc2)n1` stands “inactive”. The value for `O=C(CCn1nnc2ccccc21)OCC(=O)c1ccc([N+](=O)[O-])cc1` was “inactive”; that for `Cc1c(S(=O)(=O)N2CC(C)CC(C)C2)c(=O)n(C)c(=O)n1C` (stereo not given) was “inactive”; that for `O=C(NCCCN1CCCCC1)C1CC(=O)N(CCc2ccccc2)C1` (stereo not given) was “inactive”.

For the molecule `CCOC(CNC(=O)C(=O)NCC(c1ccco1)N1CCN(c2ccc(OC)cc2)CC1)OCC` (stereo not given), the Potency entry is “inactive”. The value for `Cc1ccc(NS(=O)(=O)c2ccc(-c3coc(C)n3)cc2)c(C)c1` was “inactive”. The value for `Cc1cccc(C)c1NC(=O)CS(=O)CC(=O)N1CCN(c2ccccc2)CC1` (stereo not given) was “inactive”; that for `Cc1cccc(-c2noc(CCC(=O)NC3CCCC3)n2)c1` was “inactive”; that for `O=C(CCS(=O)(=O)c1ccc2c(c1)NC(=O)CS2)NCc1ccccc1Cl` was “inactive”. Under `O=C(O)c1ccccc1C(=O)NC1=NN(c2ccccc2)CC1` stands “inactive”; under `O=C(COc1ccc(Cl)cc1Cl)N/N=C/c1ccccn1`, “inactive”.

Turning to `COC(=O)c1ccccc1NC(=O)C1(S(=O)(=O)c2ccc(Cl)cc2)CC1`, the Potency entry was “inactive”. The value for `COc1ccc(NS(=O)(=O)c2cc(C(=O)Nc3ccccc3C(=O)O)ccc2C)cc1` was “inactive”; that for `[2H]C(CCOS(N)(=O)=O)c1ccccc1` (stereo not given) was “inactive”. The value for `C/C=C/C=N/NC(=O)c1ccncc1` was “inactive”. With `C/C(=N\NC(=O)c1ccoc1C)c1ccccc1O`, the Potency result was “inactive”. Consider `CS(=O)(=O)N(CC(=O)Nc1ccc(F)cc1)C1CCCCC1`, for which the Potency entry was “inactive”.

On to `CC(=O)N(CC(O)CO)c1c(I)c(C(=O)NCC(O)CO)c(I)c(C(=O)NCC(O)CO)c1I` (stereo not given), for which the Potency result was “inactive”.

For `Cc1cc(C)c2nc(N3CCC(C(=O)NCCN4CCOCC4)CC3)sc2c1`, the Potency result is “inactive”. Under `Cn1c(N2CCOCC2)c(C=O)c2ccccc21` stands “inactive”.

`COc1ccc(CNS(=O)(=O)c2ccc(NC(=O)N3CCCCC3)cc2)cc1`: the Potency result is “inactive”. The value for `CCC(C)(C)n1nnnc1C(c1ccc(OC)c(OC)c1)N1CCN(C(=O)c2ccco2)CC1` (stereo not given) was “inactive”. Under `CC(C)c1ccc(C2C(C(=O)c3ccco3)=C(O)C(=O)N2CC2CCCO2)cc1` (stereo not given) stands “inactive”; under `Cc1ccc(S(=O)(=O)c2nc(-c3cccs3)oc2NCc2cccnc2)cc1`, “inactive”; under `O=C(NC(=S)Nc1ccc(Cl)c(C(=O)O)c1)c1cncc(Br)c1`, “inactive”. The value for `OCC(CO)NC1C[C@](O)(CO)[C@@H](O)[C@H](O)[C@H]1O` (stereo not given in full) was “inactive”; that for `Cc1cc(C)c2c(Cn3ccnc3)cc(=O)oc2c1` was “inactive”. On to `CCOc1ccccc1NC(=O)C1CCCN(S(=O)(=O)c2ccccc2)C1` (stereo not given), for which the Potency entry was “inactive”. Regarding `CC(=O)c1c(C)n(-c2ccc(C)cc2)c2ccc(O)cc12`, the Potency entry was “inactive”. Under `COc1ccc(OCCn2ccnc2C)cc1` stands “inactive”.
